Structures are written as SMILES. Values without a mark were called inactive. The source made the active and inactive calls. Calls follow the shape of the full dose curve.
Potency is read from the fitted curve at half-maximal effect.

The first assay in a line: qHTS drug screen for cell cycle checkpoint inhibitors in PARPi-resistant BRCA-mutant ovarian cancer cell lines. (AID 1963452). The conditions noted are these: PEO1/OlaR viability, CellTiter-Glo luminescence, 96 h. Put shortly: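 PEO1, PEO4 and PEO1/OlaR ovarian cancer cells, 600 per well, exposed 96 h at 37C to a dilution series. Viability read by CellTiter-Glo luminescence, normalized to DMSO and empty wells; activity summarized as Z-AUC.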
On the technique in general: qHTS replaces the single test concentration by a dilution series.
For the compound `COc1cc([C@@H]2c3cc4c(cc3[C@H](O)[C@H]3COC(=O)[C@H]23)OCO4)cc(OC)c1OC`, the Potency was 17.4 nM (active).
Still for that read-out and setting: to `COC(=O)Nc1nc2ccc(C(=O)c3ccccc3)cc2[nH]1` belongs 436 nM (active).
Same read-out and setting: the figure for `CCc1c2c(nc3ccc(OC(=O)N4CCC(N5CCCCC5)CC4)cc13)-c1cc3c(c(=O)n1C2)COC(=O)[C@]3(O)CC` is 30.9 nM (active).

Staying with this assay, now noted: PEO1/OlaR viability, CellTiter-Glo luminescence, 96 h; stronger effect = lower value.
With `S=P(N1CC1)(N1CC1)N1CC1`, the Z-AUC is 0.79.
The same measure, in the same setting: to `COc1ccc(-c2ccc3cc(C(=O)O)ccc3c2)cc1C12CC3CC(CC(C3)C1)C2` belongs 0.117; to `COc1ccc2cc3[n+](cc2c1OC)CCc1cc2c(cc1-3)OCO2`, 0.64; to `CNNCc1ccc(C(=O)NC(C)C)cc1`, 1.13.
Turning to `N=C(N)c1ccc(OCCCCCOc2ccc(C(=N)N)cc2)cc1`, the Z-AUC was 0.0445.
On to `Oc1c(Cl)cc(Cl)c2cccnc12`, for which the Z-AUC was 0.201.
Same read-out and setting: the figure for `CCc1cc(C(N)=S)ccn1` is 0.368; for `COc1cc2c(Nc3ccc(Br)cc3F)ncnc2cc1OCC1CCN(C)CC1` it is 0.231.
As to `COC(=O)Nc1nc2ccc(Sc3ccccc3)cc2[nH]1`, the Z-AUC is -0.927.
As to `C1CCC(C(CC2CCCCN2)C2CCCCC2)CC1` (stereo unspecified), the Z-AUC was -0.764.
As for `CC(C)Cn1cnc2c(N)nc3ccccc3c21`, the Z-AUC was -0.974.
Take `CCCc1nc(C)c2c(=O)[nH]c(-c3cc(S(=O)(=O)N4CCN(CC)CC4)ccc3OCC)nn12`: the Z-AUC is 1.15.
The same measure, in the same setting: to `CC(C)(Sc1cc(C(C)(C)C)c(O)c(C(C)(C)C)c1)Sc1cc(C(C)(C)C)c(O)c(C(C)(C)C)c1` belongs 0.926; to `COc1cc(NCc2ccc3nc(N)nc(N)c3c2C)cc(OC)c1OC`, 0.262; to `CCCCOc1ccc(CC(=O)NO)cc1`, -0.866.
For the compound `Cc1nnc(NS(=O)(=O)c2ccc(N)cc2)s1`, the Z-AUC is 1.31.
Consider `Nc1nc(N)c2nc(CNc3ccc(C(=O)NC(CCC(=O)O)C(=O)O)cc3)cnc2n1` (stereo unspecified), for which the Z-AUC is 0.0258.
The same measure, in the same setting: the figure for `CC(C)(C)C(=O)OCOP(=O)(COCCn1cnc2c(N)ncnc21)OCOC(=O)C(C)(C)C` is 0.383; for `CCOC(=O)[C@H](CCc1ccccc1)N[C@H]1CS[C@H](c2cccs2)CN(CC(=O)O)C1=O` it is -0.655; for `CNC(=O)c1cc(Oc2ccc(NC(=O)Nc3ccc(Cl)c(C(F)(F)F)c3)cc2)ccn1` it is 0.739.
Same read-out and setting: to `CCCCCCNC(=O)n1cc(F)c(=O)[nH]c1=O` belongs 1.08.
Turning to `CC(C)NCC(O)c1ccc(NS(C)(=O)=O)cc1` (stereo unspecified), the Z-AUC was -0.911.
On the same count and under the same terms, to `CC(C)OC(=O)C(C(=O)OC(C)C)=C1SC=CS1` belongs 1.21.
For the compound `CC[C@H](C)C(=O)O[C@H]1C[C@@H](C)C=C2C=C[C@H](C)[C@H](CC[C@@H]3C[C@@H](O)CC(=O)O3)[C@H]21`, the Z-AUC is 1.
The same measure, in the same setting: the figure for `O=c1cc(O)c(Cl)c[nH]1` is 1.39.
On the same count and under the same terms, the figure for `CC(=O)Oc1ccccc1C(=O)Nc1ncc([N+](=O)[O-])s1` is 0.99; for `COc1ccc(C(=O)CC(=O)c2ccc(C(C)(C)C)cc2)cc1` it is 1.49; for `CNC1CCCN(c2c(F)cc3c(=O)c(C(=O)O)cn(C4CC4)c3c2OC)C1` (stereo unspecified) it is 1.39.

Values taken from PubChem BioAssay (NCATS).
